What is called AC50 is the concentration giving half of the maximal activity seen.

Active and inactive are the calls of the source. The calls were made as follows: active = hit-call score of the fitted dose curve at least 0.9, where 1 is the maximum; inactive = score below 0.9.

The nature of this assay: APR_HepG2_MitoMass_24hr: Apredica 24-hour HepG2 Assay for Mitochondrial Mass (AID 2282912). Particulars: high-content imaging, actives raise or lower the signal. The protocol:
APR_HepG2_24hr is a cell-based, multiplexed-readout assay that uses HepG2, a human liver cell line, with measurements taken at 24 hours after chemical dosing in a 384-well plate.APR_HepG2_MitoMass_24hr is one of 10 assay component(s) measured or calculated from the APR_HepG2_24hr assay. It is designed to make measurements of cell phenotype, a form of morphology reporter, as detected with fluorescence intensity signals by HCS Fluorescent Imaging technology.Data from the assay component APR_HepG2_MitoMass_24hr was analyzed into 1 assay endpoint. This assay endpoint, APR_HepG2_MitoMass_24hr, was analyzed with bidirectional fitting relative to DMSO as the negative control and baseline of activity. Using a type of morphology reporter, gain or loss-of-signal activity can be used to understand changes in the signaling. Furthermore, this assay endpoint can be referred to as a primary readout, because this assay has produced multiple assay endpoints where this one serves a signaling function. To generalize the intended target to other relatable targets, this assay endpoint is annotated to the cell morphology intended target family, where the subfamily is organelle conformation.
Cells were treated with dimethyl sulfoxide (DMSO) as a solvent control at a final concentration of 0.5% v/v or with compounds in DMSO with a resulting final DMSO concentration of 0.5% v/v. Compound treatment was done at concentrations of 0.39, 0.78, 1.56, 3.12, 6.24, 12.5, 25, 50, 100, and 200 uM in duplicate on each plate. Cells were treated with compounds for 1, 24, or 72 hr. Carbonyl […] m-chloro-phenylhydrazone (CCCP) and taxol were used as positive controls for mitochondrial function and cytoskeletal stability, respectively; DMSO served as the negative control for this experiment. Cells were fixed by the direct addition of 50 uL formaldehyde in Hank's Balanced Salt Solution (HBSS) to a final concentration of 3.7%. After incubation in the fixation medium for 30 min at room temperature (293-298 K), cells were rinsed twice with HBSS and treated with cell permeabilization buffer (16 uL of 0.5% Triton X-100) for 10 min at room temperature (293-298 K) before labeling. For mitochondrial membrane potential and mitochondrial measurements, pre-fixed cells were incubated with 50 uL of MitoTracker Red CMXRos (Invitrogen) at a concentration of 250 nM for 30 min before fixation. In the remaining cases, post-fixed cells were labeled by incubation with a multiplexed mixture of primary antibodies in HBSS for 60 min at room temperature (293-298 K) to detect immunoreactivity of c-Jun (1:500), phospho-histone H3 (1:100), phospho-histone H2A.x (1:200), p53 (1:400), alpha-tubulin (1:200) and Hoechst 33342 (2 ug/mL). Cells were labeled for multiplexed imaging on two separate plates: a) Hoechst 33342, MitoTracker Red, phospho-histone H3, and alpha-tubulin, and b) Hoechst 33342, phospho-histone H2A.x, and c-Jun. A final rinse with HBSS (50 uL) was performed before analysis. The primary and secondary antibodies for the proteins were phospho-histone H3 (rabbit anti-phospho-histone H3 and FITC-donkey anti-rabbit IgG), phospho-histone H2A.x (mouse anti-phospho-histone H2A.x and FITC-donkey anti-mouse IgG), c-Jun (rabbit anti-phospho-c-Jun and Cy3-donkey anti-rabbit IgG), p53 (sheep anti-p53 and Cy5-donkey anti-sheep IgG), alpha-tubulin (mouse anti-alpha-tubulin and Cy5-donkey anti-mouse IgG). These antibodies are available as the CellCiphr HepG2 assay kit (Millipore).Digital images of each well were captured using a Cellomics ArrayScan VTI (Thermo Scientific Cellomics) (0.8 NA objective, 0.63x optical coupler, and XF-93 filter set) at 20x magnification. The images were acquired using the autofocus feature of the ArrayScan instrument, which entails the following steps. First, the camera focuses on channel 1 (Hoechst 33342), where nuclei are identified. Second, a Z offset of 1 um is used for capturing mitochondria (MitoTracker Red). […]
Regarding `CCCOc1nn(C(=O)NS(=O)(=O)c2ccccc2C(=O)OC)c(=O)n1C`, the result was inactive.
`CCNc1nc(Cl)nc(NC(C)(C)C#N)n1`: the outcome was inactive.
For the molecule `CSC1=N[C@@](C)(c2ccccc2)C(=O)N1Nc1ccccc1`, the result was inactive.
On to `CN(C)[C@@H]1C(=O)C(C(N)=O)=C(O)[C@@]2(O)C(=O)C3=C(O)c4c(O)cccc4[C@@](C)(O)[C@H]3[C@H](O)[C@@H]12`, for which the molecule was called inactive.
For `CN(C)C(=O)Nc1cccc(C(F)(F)F)c1`, the call was inactive.
For `Cc1ccn2nc(S(=O)(=O)Nc3c(F)cccc3F)nc2n1`, the call was inactive.
On the same count and under the same terms, in the case of `CCOP(=S)(OCC)Oc1cc(C)nc(C(C)C)n1` it was “inactive”; in that of `N#CSCSC#N`, “inactive”; in that of `CCCSP(=O)(OCC)Oc1ccc(Br)cc1Cl` (stereo not given), “inactive”.
As for `C#CC(C)(C)NC(=O)c1cc(Cl)cc(Cl)c1`, the call was inactive.
On to `COP(=O)(NC(C)=O)SC` (stereo not given), for which the result was inactive.
Still for that read-out and setting: in the case of `CCOC(=O)CC(SP(=O)(OC)OC)C(=O)OCC` (stereo not given) it was “inactive”; in that of `CC(C)N(C(=O)SCC(Cl)=C(Cl)Cl)C(C)C`, “inactive”; in that of `CC(C)[C@H](C(=O)O[C@H](C#N)c1cccc(Oc2ccccc2)c1)c1ccc(Cl)cc1`, “inactive”.
On the same count and under the same terms, in the case of `COc1cccc(C(=O)NN(C(=O)c2cc(C)cc(C)c2)C(C)(C)C)c1C` it was “inactive”; in that of `CC(C1CC1)C(O)(Cn1cncn1)c1ccc(Cl)cc1` (stereo not given), “inactive”; in that of `C[Si](Cn1cncn1)(c1ccc(F)cc1)c1ccc(F)cc1`, “inactive”.
Turning to `C=C(C)[C@H]1Cc2c(ccc3c2O[C@@H]2COc4cc(OC)c(OC)cc4[C@@H]2C3=O)O1`, the molecule was called inactive.
In the case of `CCOC(=O)COc1cc(-c2nn(C)c(OC(F)F)c2Cl)c(F)cc1Cl`, the molecule was classed as inactive.
`O=c1ccc(=O)[nH][nH]1`: the outcome was inactive.
As to `CCC(=NOC/C=C/Cl)C1=C(O)CC(C2CCOCC2)CC1=O` (stereo not given), the outcome was inactive.
The same measure, in the same setting: in the case of `CSc1nnc(C(C)(C)C)c(=O)n1N` it was “inactive”; in that of `CON=C(C(=O)OC)c1ccccc1CON=C(C)c1cccc(C(F)(F)F)c1`, “inactive”.
On the same count and under the same terms, for `C#CCC1=C(C)C(OC(=O)C2C(C=C(C)C)C2(C)C)CC1=O` (stereo not given) the value was “inactive”; for `Cc1cc(C2CC2)nc(Nc2ccccc2)n1`, “inactive”.
Regarding `COP(=O)(OC)OC(Br)C(Cl)(Cl)Br` (stereo not given), the result was inactive.
Turning to `FC(F)C(F)(F)OCC(Cn1cncn1)c1ccc(Cl)cc1Cl` (stereo not given), the outcome was inactive.
The same measure, in the same setting: for `CC(COc1ccc(Oc2ccccc2)cc1)Oc1ccccn1` (stereo not given) the value was “inactive”; for `CCOP(=O)(NC(C)C)Oc1ccc(SC)c(C)c1` (stereo not given), “inactive”.
As to `CC[C@H](C)[C@H]1O[C@]2(C=C[C@@H]1C)C[C@@H]1C[C@@H](C/C=C(\C)[C@@H](O[C@H]3C[C@H](OC)[C@@H](O[C@H]4C[C@H](OC)[C@@H](NC)[C@H](C)O4)[C@H](C)O3)[C@@H](C)/C=C/C=C3\CO[C@@H]4[C@H](O)C(C)=C[C@@H](C(=O)O1)[C@]34O)O2`, the concentration at half-maximal activity (AC50) is 8.64 µM (active).
Consider `Cc1nn(-c2cc(NS(C)(=O)=O)c(Cl)cc2Cl)c(=O)n1C(F)F`, for which the result was inactive.
With `CCOP(=S)(Oc1cnc(C(C)(C)C)nc1)OC(C)C` (stereo not given), the molecule was classed as inactive.
In the case of `CCCSP(=O)(OCC)SCCC`, the call was inactive.
Still for that read-out and setting: for `CCC(=O)Nc1ccc(Cl)c(Cl)c1` the value was “inactive”.
In the case of `CCOP(=O)(OCC)Oc1cc(C)nc(C(C)C)n1`, the call was inactive.
Take `COc1ccc(C(=CC(=O)N2CCOCC2)c2ccc(Cl)cc2)cc1OC`: the result was inactive.
On the same count and under the same terms, in the case of `S=C1NCCN1` it was “inactive”; in that of `O=C(O)c1cc(Oc2ccc(C(F)(F)F)cc2Cl)ccc1[N+](=O)[O-]`, “inactive”; in that of `CC1=NNC(=O)N(/N=C/c2cccnc2)C1`, “inactive”.
On to `Nc1c(Cl)cc([N+](=O)[O-])cc1Cl`, for which the molecule was called inactive.

Values taken from PubChem BioAssay (EPA / NIEHS).
